Reference: PubChem BioAssay (Tox21)
Records with an inconclusive call do not appear. Calls of active or inactive are those of the source. Unless noted, calls come from the whole dose curve; as a rule, active = well fitted curve in the direction sought with a large enough effect in the repeat runs; inconclusive = weak or mixed curves; inactive = no such curve, though single readings can be large; an effect the other way counts as inactive or inconclusive.

How the values were obtained:
[1] = qHTS assay to identify small molecule antagonists of the thyroid receptor (TR) signaling pathway (AID 743065); note: series mostly up to about 70 µM; nearly all actives have a fitted effect of over 55% in size
Procedure, shortened: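 GH3.TRE-Luc rat pituitary cells carrying two TR response elements driving luciferase were plated for 4 h, given compound plus 1 nM T3 (final), and incubated 23.5 h at 37 C. ONE-Glo luminescence measured reporter inhibition; CellTiter-Fluor fluorescence tracked cytotoxicity.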

[2] = tested on: thyroid hormone receptor (rat, GH3 cells); assay: qHTS assay to identify small molecule agonists of the thyroid receptor (TR) signaling pathway (AID 743066; calls by dose curve)
[3] = qHTS assay to identify small molecule antagonists of the estrogen receptor alpha (ER-alpha) signaling pathway - cell viability counter screen (AID 743074; calls by dose curve; note: nearly all actives have a fitted effect of over 45% in size)
[4] = qHTS assay to identify small molecule antagonists of the estrogen receptor alpha (ER-alpha) signaling pathway using the BG1 cell line - cell viability counter screen (AID 743081);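 note: compound given together with 17beta-estradiol as the ER stimulus; series mostly up to about 70 µM; nearly all actives have a fitted effect of over 45% in size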
Aromatase (Homo sapiens) = Aromatase (Homo sapiens) (UniProt P11511); assay: qHTS assay to identify aromatase inhibitors (AID 743083); note: series mostly up to about 70 µM; nearly all actives have a fitted effect of over 55% in size
Chain of Aromatase (Homo sapiens) (P11511 whole entry, looked up): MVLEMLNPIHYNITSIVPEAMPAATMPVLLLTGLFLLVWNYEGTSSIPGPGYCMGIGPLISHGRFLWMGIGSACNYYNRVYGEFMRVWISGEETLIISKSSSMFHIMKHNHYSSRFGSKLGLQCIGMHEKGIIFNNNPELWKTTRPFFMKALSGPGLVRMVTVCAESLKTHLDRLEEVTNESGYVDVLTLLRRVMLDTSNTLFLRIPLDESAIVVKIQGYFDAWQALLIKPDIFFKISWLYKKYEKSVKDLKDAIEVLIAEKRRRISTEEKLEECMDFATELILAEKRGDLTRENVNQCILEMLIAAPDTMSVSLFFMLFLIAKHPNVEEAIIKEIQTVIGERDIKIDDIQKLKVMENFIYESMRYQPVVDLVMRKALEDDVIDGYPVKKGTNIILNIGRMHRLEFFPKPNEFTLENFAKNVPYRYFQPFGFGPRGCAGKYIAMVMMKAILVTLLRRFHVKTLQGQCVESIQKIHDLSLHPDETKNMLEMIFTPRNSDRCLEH

[5] = qHTS assay to identify aromatase inhibitors - cell viability counter screen (AID 743084);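 note: cells stimulated with testosterone during compound exposure; nearly all actives have a fitted effect of over 55% in size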
[6] = qHTS assay to identify small molecule that activate the aryl hydrocarbon receptor (AhR) signaling pathway - cell viability counter screen (AID 743086);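 note: HepG2 liver cells carrying the AhR DRE luciferase reporter; series mostly up to about 70 µM; nearly all actives have a fitted effect of over 45% in size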
Procedure, shortened: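 HepG2-AhR-luc (HG2L7.5c1) cells, 4000/well, were preincubated 5 h at 37C, exposed to compound in qHTS format for 24 hr at 37C, then given CellTiter-Fluor for 30 min; viability was read as fluorescence in the reporter wells.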

[7] = target: Peroxisome proliferator-activated receptor gamma (Homo sapiens) (UniProt P37231); assay: qHTS assay to identify small molecule agonists of the peroxisome proliferator-activated receptor gamma (PPARg) signaling pathway (AID 743094; active = well fitted activation curve with a large enough effect in the signal ratio in the repeat runs, not every such curve was filed as active; the % refers to the signal ratio)
Chain of Peroxisome proliferator-activated receptor gamma (Homo sapiens) (P37231 whole entry, looked up): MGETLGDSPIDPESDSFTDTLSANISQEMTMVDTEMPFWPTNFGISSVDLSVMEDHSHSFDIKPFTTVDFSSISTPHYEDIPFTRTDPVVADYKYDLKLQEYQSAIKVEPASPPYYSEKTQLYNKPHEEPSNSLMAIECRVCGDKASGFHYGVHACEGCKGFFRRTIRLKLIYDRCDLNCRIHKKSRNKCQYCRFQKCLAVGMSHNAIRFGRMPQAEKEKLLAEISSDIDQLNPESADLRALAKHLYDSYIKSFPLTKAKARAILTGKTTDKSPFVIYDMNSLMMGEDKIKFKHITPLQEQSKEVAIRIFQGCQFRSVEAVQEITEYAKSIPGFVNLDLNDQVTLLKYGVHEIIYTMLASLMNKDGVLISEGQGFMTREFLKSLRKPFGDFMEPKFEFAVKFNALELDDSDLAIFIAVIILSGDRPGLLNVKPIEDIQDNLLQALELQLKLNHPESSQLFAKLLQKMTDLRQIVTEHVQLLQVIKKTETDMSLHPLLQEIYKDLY
Procedure, shortened: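 Fluorescence-based beta-lactamase readout in HEK293H PPARg UAS-bla cells after 17 h compound exposure (37C) and 1 h B/G FRET substrate incubation at room temperature.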

[8] = target: Peroxisome proliferator-activated receptor gamma (Homo sapiens) (UniProt P37231); assay: qHTS assay to identify small molecule antagonists of the peroxisome proliferator-activated receptor gamma (PPARg) signaling pathway (AID 743191; calls by dose curve; note: series mostly up to about 63 µM; nearly all actives have a fitted effect of over 30% in size)
Procedure, shortened: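 GeneBLAzer PPARg UAS-bla HEK293H cells carrying a UAS-driven beta-lactamase reporter were plated at 3000 cells/well, preincubated 5 h at 37C, then given compound for 17 h at 37C; LiveBLAzer B/G FRET substrate was read after 1 h at room temperature.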

[9] = qHTS assay to identify small molecule antagonists of the peroxisome proliferator-activated receptor gamma (PPARg) signaling pathway - cell viability counter screen (AID 743194); note: nearly all actives have a fitted effect of over 55% in size
Procedure, shortened: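 PPARg-UAS-bla HEK293H cells were plated, rested 5 h at 37 C, then treated with compounds plus rosiglitazone (50 nM final) for 17 h at 37 C; viability was then read by CellTiter-Glo luminescence after 30 min at room temperature.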

[10] = qHTS assay for small molecule agonists of the antioxidant response element (ARE) signaling pathway - cell viability counter screen (AID 743203; calls by dose curve; note: nearly all actives have a fitted effect of over 55% in size)
Procedure, shortened: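 Parallel cytotoxicity read-out for the ARE-bla screen: HepG2 reporter cells, 16 hrs with compounds, then CellTiter-Glo luminescence.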

[11] = qHTS assay for small molecule activators of the heat shock response signaling pathway - cell viability counter screen (AID 743209); note: nearly all actives have a fitted effect of over 50% in size
Procedure, shortened: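 To flag cytotoxic compounds, HSE-bla HeLa cells plated at 1500 cells/well were dosed for 5 h at 37 C, followed by the reporter FRET read and then CellTiter-Glo, with luminescence recorded 30 min after reagent addition.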

[12] = qHTS assay to identify small molecule agonists of the peroxisome proliferator-activated receptor delta (PPARd) signaling pathway - cell viability counter screen (AID 743211); note: nearly all actives have a fitted effect of over 55% in size
Procedure, shortened: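 Following 5 h plating at 37 C and 5% CO2, PPARd UAS-bla HEK293H cells took up test compounds for 17 h. Viability was quantified by luminescence 30 min after CellTiter-Glo addition at room temperature.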

[13] = qHTS assay for small molecule agonists of the antioxidant response element (ARE) signaling pathway (AID 743202; active = well fitted activation curve with a large enough effect in the signal ratio in the repeat runs, not every such curve was filed as active; the % refers to the signal ratio)
Procedure, shortened: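 Steps: seed ARE-bla HepG2 cells (2,000/well); incubate 5 h at 37 C; add compounds by pin tool; incubate 16 h at 37 C; add FRET substrate; read fluorescence after 2 h at RT.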

[14] = target: Aryl hydrocarbon receptor (Homo sapiens) (UniProt P35869); assay: qHTS assay to identify small molecule that activate the aryl hydrocarbon receptor (AhR) signaling pathway (AID 743085);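 note: HG2L7.5c1 human HepG2 liver cells with stably integrated DRE-driven firefly reporter; series mostly up to about 70 µM; nearly all actives have a fitted effect of over 15% in size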
Chain of Aryl hydrocarbon receptor (Homo sapiens) (P35869 whole entry, looked up): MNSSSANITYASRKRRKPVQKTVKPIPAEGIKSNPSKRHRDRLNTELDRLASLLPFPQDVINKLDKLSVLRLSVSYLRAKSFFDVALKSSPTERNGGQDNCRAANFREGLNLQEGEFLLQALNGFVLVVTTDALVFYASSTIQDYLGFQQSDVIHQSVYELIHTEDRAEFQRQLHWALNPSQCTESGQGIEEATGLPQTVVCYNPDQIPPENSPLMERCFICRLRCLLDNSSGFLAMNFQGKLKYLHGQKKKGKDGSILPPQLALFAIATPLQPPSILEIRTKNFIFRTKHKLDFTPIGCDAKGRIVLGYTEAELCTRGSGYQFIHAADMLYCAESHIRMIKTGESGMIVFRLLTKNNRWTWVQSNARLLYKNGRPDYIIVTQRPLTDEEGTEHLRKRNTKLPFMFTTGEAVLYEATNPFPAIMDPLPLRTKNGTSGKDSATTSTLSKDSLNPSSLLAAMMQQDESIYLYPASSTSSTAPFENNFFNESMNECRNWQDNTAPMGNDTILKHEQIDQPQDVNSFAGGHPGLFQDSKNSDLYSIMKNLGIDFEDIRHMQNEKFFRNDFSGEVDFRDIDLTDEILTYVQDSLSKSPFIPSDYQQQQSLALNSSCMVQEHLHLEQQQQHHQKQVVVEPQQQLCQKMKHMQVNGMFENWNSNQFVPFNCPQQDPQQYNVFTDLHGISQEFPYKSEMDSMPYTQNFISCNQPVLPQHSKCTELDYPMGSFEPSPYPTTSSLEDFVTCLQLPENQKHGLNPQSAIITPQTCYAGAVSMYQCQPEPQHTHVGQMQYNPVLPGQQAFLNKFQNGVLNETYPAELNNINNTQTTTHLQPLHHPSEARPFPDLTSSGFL
Procedure, shortened: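 Measured in HG2L7.5c1 cells: CellTiter-Fluor signal (30 min incubation, 37C) for viability, then luciferase luminescence (30 min, room temperature). Compound contact time was 24 h at 37C, following a 5 h pre-incubation.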

[15] = qHTS assay for small molecule activators of the heat shock response signaling pathway (AID 743210; active = well fitted activation curve with a large enough effect in the signal ratio in the repeat runs, with a control signal flat, not every such curve was filed as active; the % refers to the signal ratio;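 note: HeLa cells with beta-lactamase reporter driven by heat shock elements; series mostly up to about 63 µM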)
Procedure, shortened: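 Activation of heat shock element-controlled beta-lactamase expression is measured in HeLa cells by LiveBLAzer FRET fluorescence, with compound exposure lasting 5 h at 37 C and substrate loading 2.5 h at room temperature.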

[16] = target: Estrogen receptor (Homo sapiens) (UniProt P03372); assay: qHTS assay to identify small molecule antagonists of the estrogen receptor alpha (ER-alpha) signaling pathway (AID 743069; active = well fitted curve in the direction sought with a large enough effect in the signal ratio in the repeat runs, not every such curve was filed as active; the % refers to the signal ratio)
Chain of Estrogen receptor (Homo sapiens) (P03372 whole entry, looked up): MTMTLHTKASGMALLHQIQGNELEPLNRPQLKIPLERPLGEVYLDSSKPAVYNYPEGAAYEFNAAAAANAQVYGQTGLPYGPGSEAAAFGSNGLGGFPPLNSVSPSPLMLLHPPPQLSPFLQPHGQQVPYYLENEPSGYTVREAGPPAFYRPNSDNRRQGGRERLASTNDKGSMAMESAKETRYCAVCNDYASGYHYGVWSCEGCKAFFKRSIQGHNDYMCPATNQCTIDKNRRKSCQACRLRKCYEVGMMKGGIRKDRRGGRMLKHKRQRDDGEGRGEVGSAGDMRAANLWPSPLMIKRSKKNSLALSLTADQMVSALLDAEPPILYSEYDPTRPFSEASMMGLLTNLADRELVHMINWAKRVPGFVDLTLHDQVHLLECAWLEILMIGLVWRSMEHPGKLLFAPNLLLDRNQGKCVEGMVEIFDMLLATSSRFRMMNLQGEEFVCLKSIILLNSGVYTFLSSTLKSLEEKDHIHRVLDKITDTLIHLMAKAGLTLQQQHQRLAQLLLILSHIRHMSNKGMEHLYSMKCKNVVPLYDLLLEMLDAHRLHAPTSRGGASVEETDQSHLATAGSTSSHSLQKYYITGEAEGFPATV
Procedure, shortened: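 Screening used a UAS-driven beta-lactamase reporter integrated into HEK293 cells expressing ER-alpha, stimulated with 17beta-estradiol alongside test compounds over 18 hr at 37C; signal came from LiveBLAzer B/G FRET fluorescence.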

[17] = target: Estrogen receptor (Homo sapiens) (UniProt P03372); assay: qHTS assay to identify small molecule agonists of the estrogen receptor alpha (ER-alpha) signaling pathway (AID 743075; calls by dose curve)
[18] = target: Estrogen receptor (Homo sapiens) (UniProt P03372); assay: qHTS assay to identify small molecule agonists of the estrogen receptor alpha (ER-alpha) signaling pathway using the BG1 cell line (AID 743079); note: nearly all actives have a fitted effect of over 20% in size
[19] = qHTS assay to identify small molecule antagonists of the estrogen receptor alpha (ER-alpha) signaling pathway using the BG1 cell line (AID 743080; calls by dose curve;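 note: BG1 cells stimulated with 17beta-estradiol alongside compound; series mostly up to about 70 µM; nearly all actives have a fitted effect of over 25% in size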)
Procedure, shortened: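 BG1-Luc-4E2 cells (endogenous full-length ER-alpha, stable 4×ERE-luciferase) were starved 5 days in phenol-red-free medium with 10% charcoal-stripped FBS, plated 24 h, then given compound plus 17beta-estradiol for 21.5 h at 37 C; ONE-Glo luminescence read after 30 min.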

Measured: Potency

CN(C)CCOC(=O)COc1ccc(Cl)cc1
not listed: [13] | [14] | [15] | [16] | [17] | [18] | [19]
inactive: all other assays above

N#Cc1ccccc1
not listed: [14] | [15] | [16] | [17] | [18] | [19]
inactive: all other assays above

CCCOC(=O)c1ccccc1
not listed: [8] | [15] | [16] | [17] | [18] | [19]
inactive: all other assays above

Clc1ccccn1
inactive: [1] | [2] | [3] | [4] | [6] | [9] | [13] | [10] | [11] | [15] | [12]

CCCCCCCCCCCCCCCC(=O)OC(C)C
inactive: [1] | [2] | [3] | [4] | [6] | [9] | [13] | [10] | [11] | [12]

C=C(C)CNCC
not listed: [14] | [16] | [17] | [18] | [19]
inactive: all other assays above

C=CCc1ccc(OC)c(OC)c1
not listed: [8] | [14] | [15] | [16] | [17] | [18] | [19]
inactive: all other assays above

COc1ccc(OC)cc1
not listed: [1] | [2] | [3] | [14]
inactive: all other assays above

CCOC(=O)n1ccn(C)c1=S
not listed: [1] | [2] | [15]
inactive: all other assays above

CC(=O)OC1CC(C)OC(C)O1 (configuration not stated)
not listed: [14] | [15] | [16] | [17] | [18] | [19]
inactive: all other assays above

CN1C(=O)CC[C@H]1c1cccnc1
not listed: [1] | [2] | [14] | [16] | [17] | [18] | [19]
inactive: all other assays above

CC1(C)OC[C@@H]2O[C@@]3(C(=O)O)OC(C)(C)O[C@H]3[C@@H]2O1
not listed: [14] | [15] | [16] | [17] | [18] | [19]
inactive: all other assays above

OCc1cccc(Oc2ccccc2)c1
not listed: [8] | [14] | [15] | [16] | [17] | [18] | [19]
inactive: all other assays above
